# Screens from PubChem.
# MgrA-DNA mod = S. aureus MgrA-DNA binding modulation | fluorescence polarization | inhibition, % (test concentration not listed) | actives 0.13% (n = 84,000) | AID 602314; in the data active = inhibition above about 30%, passing the limit was not always enough;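 note: 0% = protein plus DNA without compound and 100% = DNA alone without protein; higher means less MgrA bound to DNA so lower polarization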
# The depositor's hits bear a star. The sample as a whole holds a higher share of hits than the screen did.
SMILES,MgrA-DNA mod
CC1=C(C)C(=O)N(CCC(=O)O)C1=O,-3
Cc1cc(N)c2ccccc2[n+]1CCCCCCCCCC[n+]1c(C)cc(N)c2ccccc21,55*
CC(=O)Nc1sccc1C(=O)O,-2
NC(CO)C(=O)N/N=C/c1ccc(O)c(O)c1O (centres undefined),62*
CC1C(=O)CCC2C(C)(COc3ccc4ccc(=O)oc4c3)CCCC12C (centres undefined),0
O=C(O)/C=C/c1ccc(C(F)(F)F)cc1,0
FC(F)(F)c1cc(NCCC2CCCCN2)cc(C(F)(F)F)c1 (centres undefined),-2
O=C1c2ccccc2C(=O)c2c(NC3CCCCC3)ccc(Nc3ccc(Oc4ccccc4)cc3)c21,-3
COc1cc(C2NC(=O)NC(C)=C2C(=O)OC2CCCC2)ccc1OCc1ccccc1 (centres undefined),-2
Clc1ccc(-c2ccnc3ncnn23)cc1Cl,0
Nc1ccc(N2CCCCC2)cc1,-1
COc1cccc(/C=C2\C(=O)NC(=O)N(c3cccc(OC)c3)C2=O)c1,-6
O=C(O)Cc1c[nH]c2ccccc12,1
CC(C)Nc1ncnc2ccsc12,0
CCOc1cc(C=C2C(=O)NC(=S)NC2=O)ccc1OCCOc1ccc(C(C)CC)cc1 (centres undefined),27
N#CC1(C#N)[C@H](c2ccoc2)[C@@H](C(=O)Oc2ccccc2)N2c3ccccc3C=C[C@@H]21,0
Brc1cccc(-c2nnc3sc(CN4CCc5ccccc54)cn23)c1,-2
CC[n+]1ccc(C)c2ccccc21,0
O=S(=O)(c1cccc(C(F)(F)F)c1)N1CCCC1c1cccnc1 (centres undefined),2
Cc1cc(C)c2nc(N3CCCN(C(=O)c4ccco4)CC3)c(C#N)cc2c1,49*
CSc1ccc(CNc2ccc(S(N)(=O)=O)cc2)cc1,14
Cc1[nH]c2ccc(C(=O)O)cc2c1C,3
O=S(=O)(Nc1ccc2ccccc2c1)c1cccs1,5
CNC(=O)c1ccccc1SCCC(=O)O,-3
CC(C)/C=C1\CCCCC1O (centres undefined),-1
SMILES,MgrA-DNA mod
CN(Cc1ccccc1)Cc1ccccc1O,0
COc1ccc2c3c(cccc13)C(=O)CC2,69*
O=C1COc2ccc(C(=O)CSc3nnc(-c4ccoc4)c(-c4ccoc4)n3)cc2N1,44
O=C(c1ccc2c(c1)C(=O)N(Cc1ccco1)C2=O)N1CCOCC1,-2
Cc1ccc(CNC(=S)NC2CCN(C)CC2)cc1,1
CCOc1cccc(=[O+]CC)c2c(C)oc(C)c12,63*
COC(=O)C1=C(C)N(c2ccc(N(C)C)cc2)C(C)=C(C(=O)OC)C1c1ccccc1,-1
C=C(C)C1Cc2cc3ccc(=O)oc3cc2O1 (centres undefined),-3
O=C(O)CN(Cc1ccccc1)C(=O)C(F)(F)F,4
N#Cc1c(-c2ccco2)cc(-c2ccccc2)[nH]c1=O,10
CCOc1ccc(CCNC(=O)c2cn(CC)c3nc(C)ccc3c2=O)cc1OCC,0
CCc1ccc(C2=CC(=O)C=CC2=O)cc1,15
N#Cc1c(-c2ccco2)cc(-c2ccco2)[nH]c1=O,56*
Cc1nc2ccccn2c1-c1ccnn1C(=O)c1ccno1,41*
c1ccc(CSc2nnnn2-c2ccccc2)cc1,11
Cn1c(Sc2nc3ccc(Cl)cc3s2)nnc1-c1ccc(Cl)cc1Cl,-4
O=C(NCCO)c1ccc2nc(-c3ccco3)c(-c3ccco3)nc2c1,36
Cc1cc(N=Cc2ccc(N3CCOCC3)cc2)ccc1Br,0
Cc1ccc(C(=O)COC(=O)C2c3ccccc3Oc3ccccc32)cc1C,2
O=c1c2ccccc2nc(-c2ccccc2)n1Nc1ccc(F)cc1F,-7
CN(C)Cc1cc(O)c(CN(C)C)cc1O,55*
COC(=O)c1ccc2c3c(cccc13)CC2,0
Fc1c(F)c(F)c(C=Nc2ccccc2N2CCOCC2)c(F)c1F,1
COCCNC(=O)Cc1ccc(C)cc1,0
COc1cc(NC(=O)C2CC(=O)N(c3cccc(C)c3C)C2)c(OC)cc1Cl (centres undefined),2
SMILES,MgrA-DNA mod
O=C(Nc1ccc(N2CCCCC2)cc1)c1ccncc1,2
CC/C(O)=c1\ccc2cccc3nc(CC)nc1c23,16
COC(=O)c1ccc([C@@H]2Nc3c(C)cccc3[C@@H]3C=CC[C@@H]32)cc1,0
CCOc1ccc(C=C2C(=O)OC(c3ccccc3)OC2=O)cc1 (centres undefined),16
COc1cc(C=NCCCCN=Cc2cc(OC)c(OC)c(OC)c2)cc(OC)c1OC,1
O=C1CC(c2ccccc2F)C2=C(CC(c3ccc(F)cc3)CC2=O)N1 (centres undefined),0
O=C(c1ccc(C#Cc2ccccc2)o1)N1CCCC1,-2
COc1ccc(N(C)C(=S)Nc2ccc3nc(-c4ccco4)c(-c4ccco4)nc3c2)cc1,60*
CCn1c(SCC(=O)c2ccccc2)nnc1-c1ccco1,-1
Nc1ccc(C(O)C(O)CO)cc1 (centres undefined),-3
O=C1OC(c2ccccc2)OC(=O)C1=Cc1cccc(OCc2ccccc2)c1 (centres undefined),56*
N#Cc1c(-c2ccccc2)cc(-c2ccco2)c(C#N)c1N,9
CN(C)Cc1ccccc1C(O)c1ccccc1 (centres undefined),0
Cc1ccc(C)n1C(CC(=O)O)c1ccc2c(c1)OCO2 (centres undefined),53*
CN1C(=O)/C(=C\C(=O)c2cccs2)c2ccccc21,-3
Cc1ccc(NC(=S)Nc2ccc3nc(-c4ccco4)c(-c4ccco4)nc3c2)cc1,80*
c1cc(CNc2ccc(N3CCCC3)cc2)ccn1,97*
O=C(OCCN1C(=O)c2cccc3c(N4CCOCC4)ccc(c23)C1=O)c1ccc(S(=O)(=O)N2CCOCC2)cc1,-2
O=C(O)C=Cc1ccc(O)c(O)c1,4
NC(=O)c1ccccc1NC(=O)Cc1ccccc1,-5
N#C/C(=C\c1cc2ccccc2o1)S(=O)(=O)c1ccccn1,0
CN(C)c1ccc2c3c(cccc13)C(=O)N(c1nc3ccccc3[nH]1)C2=O,10
Cc1ccc2c(c1C)NC(C(=O)O)C1CC=CC21 (centres undefined),64*
CCOc1ccccc1C(=O)NC1CCSC1=O (centres undefined),1
O=C(c1cccc2c1NC(c1ccc(Br)cc1)C1CC=CC21)N1CCOCC1 (centres undefined),1
SMILES,MgrA-DNA mod
CCOC(=O)C1=C(C)N=c2s/c(=C\c3c[nH]c4ccccc34)c(=O)n2C1c1ccc(OC)cc1OC (centres undefined),-1
CC(=O)c1ccc2c(c1)C1C=CCC1C(c1ccc(Cl)cc1Cl)N2 (centres undefined),4
Cc1ccc(C)n1-c1sccc1C(=O)O,89*
O=C(/C=C/Nc1cccc(C(F)(F)F)c1)c1ccco1,0
CCOC(=O)[C@@H]1Nc2ccc(C(=O)O)cc2[C@@H]2C=CC[C@H]12,71*
CCCc1c(C)[nH]c2ccc(C(=O)O)cc2c1=S,54*
O=C(NCCC1=CCCCC1)Nc1cccc(F)c1,-2
COC(=O)c1cccc2c1C(=O)c1ccccc1-2,-1
